From paper PMC7862700, “An all-to-all approach to the identification of sequence-specific readers for epigenetic DNA modifications on cytosine”

Tests used:
Assay in all cases: DAPPL (digital affinity profiling via proximity ligation, sequencing); 10 mM Tris-HCl pH 7.5, 50 mM NaCl, 1 mM DTT, 4% glycerol, room temperature, 30 min; GST-TFs on glutathione beads, 16-mer random dsDNA library, 0.1% formaldehyde crosslink after washing; high values mean tight binding
[1] = molecular target: T1, FLI1 (Homo sapiens, UniProt Q01543 1-452); details: protein: recombinant; tags: N-terminal GST; dsDNA, one strand shown
T1 sequence: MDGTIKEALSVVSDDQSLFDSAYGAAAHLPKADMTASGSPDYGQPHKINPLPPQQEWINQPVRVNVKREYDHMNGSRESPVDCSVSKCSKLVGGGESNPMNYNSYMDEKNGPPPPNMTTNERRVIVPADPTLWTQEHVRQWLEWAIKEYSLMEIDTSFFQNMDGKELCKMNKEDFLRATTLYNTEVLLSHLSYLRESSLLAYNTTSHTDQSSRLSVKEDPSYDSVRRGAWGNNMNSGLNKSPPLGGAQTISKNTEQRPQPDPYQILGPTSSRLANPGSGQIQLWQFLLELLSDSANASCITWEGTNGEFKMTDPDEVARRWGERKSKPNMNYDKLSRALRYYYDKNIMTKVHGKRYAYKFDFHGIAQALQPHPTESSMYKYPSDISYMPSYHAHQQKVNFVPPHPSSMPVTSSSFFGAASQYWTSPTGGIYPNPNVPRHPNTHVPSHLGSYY
In short: (§1)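 A tag-only sample was pooled with DNA-barcoded human transcription factors that had been expressed in yeast as GST fusions and captured on glutathione beads. The pools were incubated for 30 min at room temperature with 200 nmole of a random double-stranded 16-mer DNA library in Tris/NaCl/DTT/glycerol buffer, then washed, crosslinked with 0.1% formaldehyde, proximity-ligated (BsaI/T4 ligase, 1 h, 37 °C), PCR-amplified and sequenced on an Illumina NextSeq500. Binding signal is each hexamer's read frequency for a factor divided by its frequency for the tag-only sample.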

[2] = molecular target: T2, ELK1 (Homo sapiens, UniProt P19419 1-428); details: protein: recombinant; tags: N-terminal GST; dsDNA, one strand shown
T2 sequence: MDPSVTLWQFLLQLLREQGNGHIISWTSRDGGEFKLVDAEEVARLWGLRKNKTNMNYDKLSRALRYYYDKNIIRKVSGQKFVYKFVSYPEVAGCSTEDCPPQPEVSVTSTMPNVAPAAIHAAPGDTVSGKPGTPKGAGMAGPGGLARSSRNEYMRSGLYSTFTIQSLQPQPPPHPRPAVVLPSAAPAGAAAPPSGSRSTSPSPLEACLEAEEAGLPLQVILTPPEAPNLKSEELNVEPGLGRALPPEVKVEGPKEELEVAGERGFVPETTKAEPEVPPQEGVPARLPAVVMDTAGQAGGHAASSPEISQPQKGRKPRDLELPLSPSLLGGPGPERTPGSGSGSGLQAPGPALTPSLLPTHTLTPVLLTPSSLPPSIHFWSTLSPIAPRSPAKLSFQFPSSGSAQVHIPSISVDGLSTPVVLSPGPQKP
In short: as §1

[3] = molecular target: T3, GABPA (Homo sapiens, UniProt Q06546 1-454); details: protein: recombinant; tags: N-terminal GST; dsDNA, one strand shown
T3 sequence: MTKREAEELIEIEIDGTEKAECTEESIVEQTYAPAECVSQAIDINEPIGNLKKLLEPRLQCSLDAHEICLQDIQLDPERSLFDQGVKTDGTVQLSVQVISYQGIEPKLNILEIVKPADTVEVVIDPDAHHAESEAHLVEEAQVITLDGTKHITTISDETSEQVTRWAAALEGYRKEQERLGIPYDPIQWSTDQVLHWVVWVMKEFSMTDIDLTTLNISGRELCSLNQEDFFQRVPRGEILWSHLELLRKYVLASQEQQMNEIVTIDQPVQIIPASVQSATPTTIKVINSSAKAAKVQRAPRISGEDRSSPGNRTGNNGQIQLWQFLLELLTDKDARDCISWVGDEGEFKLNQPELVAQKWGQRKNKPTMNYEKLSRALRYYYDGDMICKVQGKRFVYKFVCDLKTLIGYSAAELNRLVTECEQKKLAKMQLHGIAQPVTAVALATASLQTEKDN
In short: as §1

[4] = molecular target: T4, ERG (Homo sapiens, UniProt P11308 1-479); details: protein: recombinant; tags: N-terminal GST; dsDNA, one strand shown
T4 sequence: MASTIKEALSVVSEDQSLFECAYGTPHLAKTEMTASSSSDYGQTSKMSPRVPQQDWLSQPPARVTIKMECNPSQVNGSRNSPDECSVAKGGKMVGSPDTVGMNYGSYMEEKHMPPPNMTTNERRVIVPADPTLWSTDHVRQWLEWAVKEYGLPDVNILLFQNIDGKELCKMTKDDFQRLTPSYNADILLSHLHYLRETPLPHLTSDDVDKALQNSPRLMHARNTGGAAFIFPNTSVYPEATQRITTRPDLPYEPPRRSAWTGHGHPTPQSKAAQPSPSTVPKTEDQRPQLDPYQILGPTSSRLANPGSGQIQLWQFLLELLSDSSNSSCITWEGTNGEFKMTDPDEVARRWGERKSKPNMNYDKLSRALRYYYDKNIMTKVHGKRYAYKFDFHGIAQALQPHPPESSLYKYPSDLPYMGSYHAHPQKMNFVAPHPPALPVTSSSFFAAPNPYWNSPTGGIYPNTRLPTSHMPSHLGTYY
In short: as §1

[5] = molecular target: ELF1 (Homo sapiens, UniProt P32519 1-619); details: protein: recombinant; tags: N-terminal GST; dsDNA, one strand shown
Sequence of ELF1 (P32519 whole entry): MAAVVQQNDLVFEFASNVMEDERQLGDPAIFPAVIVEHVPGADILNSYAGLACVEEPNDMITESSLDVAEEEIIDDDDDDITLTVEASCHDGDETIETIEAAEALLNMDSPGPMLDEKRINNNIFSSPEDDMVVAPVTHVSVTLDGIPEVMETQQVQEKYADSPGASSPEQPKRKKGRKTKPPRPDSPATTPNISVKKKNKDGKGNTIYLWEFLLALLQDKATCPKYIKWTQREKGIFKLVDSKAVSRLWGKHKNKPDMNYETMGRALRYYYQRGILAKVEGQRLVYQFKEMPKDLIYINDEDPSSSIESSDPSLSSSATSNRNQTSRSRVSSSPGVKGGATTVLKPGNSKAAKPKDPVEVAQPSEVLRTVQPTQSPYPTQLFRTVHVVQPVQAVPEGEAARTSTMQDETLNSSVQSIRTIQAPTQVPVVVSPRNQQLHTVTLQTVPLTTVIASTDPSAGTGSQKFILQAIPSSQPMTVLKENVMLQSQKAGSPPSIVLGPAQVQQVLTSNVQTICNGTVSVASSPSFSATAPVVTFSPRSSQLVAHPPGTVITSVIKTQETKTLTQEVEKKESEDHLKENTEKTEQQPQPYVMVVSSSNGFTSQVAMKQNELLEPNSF
In short: as §1

[6] = molecular target: T5, EHF (Homo sapiens, UniProt Q9NZC4 1-300); details: protein: recombinant; tags: N-terminal GST; dsDNA, one strand shown
T5 sequence: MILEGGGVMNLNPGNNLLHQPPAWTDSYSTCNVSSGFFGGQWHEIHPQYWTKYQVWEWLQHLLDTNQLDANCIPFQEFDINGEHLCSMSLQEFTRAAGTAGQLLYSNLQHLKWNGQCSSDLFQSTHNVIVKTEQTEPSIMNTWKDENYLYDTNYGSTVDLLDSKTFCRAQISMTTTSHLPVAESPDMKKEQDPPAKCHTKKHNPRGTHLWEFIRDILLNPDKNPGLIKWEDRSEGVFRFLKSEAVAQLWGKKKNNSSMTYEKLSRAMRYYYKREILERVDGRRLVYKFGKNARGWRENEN
In short: as §1

[7] = molecular target: SPI1 (Homo sapiens, UniProt P17947 1-270); details: protein: recombinant; tags: N-terminal GST; dsDNA, one strand shown
In short: as §1

[8] = molecular target: SPIB (Homo sapiens, UniProt Q01892 1-262); details: protein: recombinant; tags: N-terminal GST; dsDNA, one strand shown
Sequence of SPIB (Q01892 whole entry): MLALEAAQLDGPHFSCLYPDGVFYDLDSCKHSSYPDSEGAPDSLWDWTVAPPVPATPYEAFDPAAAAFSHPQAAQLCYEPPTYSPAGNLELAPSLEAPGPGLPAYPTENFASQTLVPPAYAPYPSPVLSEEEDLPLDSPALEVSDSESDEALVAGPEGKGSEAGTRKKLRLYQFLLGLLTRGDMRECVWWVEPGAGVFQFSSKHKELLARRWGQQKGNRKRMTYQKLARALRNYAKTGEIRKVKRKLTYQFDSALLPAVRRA
In short: as §1

[9] = molecular target: T6, ELK3 (Homo sapiens, UniProt P41970 1-407); details: protein: recombinant; tags: N-terminal GST; dsDNA, one strand shown
T6 sequence: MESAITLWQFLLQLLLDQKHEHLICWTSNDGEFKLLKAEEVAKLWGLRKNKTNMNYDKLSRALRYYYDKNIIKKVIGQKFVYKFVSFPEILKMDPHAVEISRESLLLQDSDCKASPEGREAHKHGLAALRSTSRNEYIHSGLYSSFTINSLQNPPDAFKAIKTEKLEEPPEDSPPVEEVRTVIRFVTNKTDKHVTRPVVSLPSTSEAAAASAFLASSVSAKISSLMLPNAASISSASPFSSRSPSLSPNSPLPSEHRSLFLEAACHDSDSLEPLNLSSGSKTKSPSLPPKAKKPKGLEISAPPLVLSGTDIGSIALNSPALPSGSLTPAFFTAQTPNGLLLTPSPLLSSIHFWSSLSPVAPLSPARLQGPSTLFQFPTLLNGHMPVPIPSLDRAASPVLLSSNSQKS
In short: as §1

[10] = molecular target: T7, FEV (Homo sapiens, UniProt Q99581 1-238); details: protein: recombinant; tags: N-terminal GST; dsDNA, one strand shown
T7 sequence: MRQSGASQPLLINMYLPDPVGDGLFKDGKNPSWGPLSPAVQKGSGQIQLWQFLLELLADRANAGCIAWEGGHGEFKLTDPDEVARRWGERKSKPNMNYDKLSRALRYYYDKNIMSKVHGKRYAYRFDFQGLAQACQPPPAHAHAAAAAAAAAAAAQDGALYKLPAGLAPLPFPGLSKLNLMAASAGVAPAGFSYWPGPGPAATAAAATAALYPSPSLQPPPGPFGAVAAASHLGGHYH
In short: as §1

[11] = molecular target: ETV5 (Homo sapiens, UniProt P41161 1-510); details: protein: recombinant; tags: N-terminal GST; dsDNA, one strand shown
Sequence of ETV5 (P41161 whole entry): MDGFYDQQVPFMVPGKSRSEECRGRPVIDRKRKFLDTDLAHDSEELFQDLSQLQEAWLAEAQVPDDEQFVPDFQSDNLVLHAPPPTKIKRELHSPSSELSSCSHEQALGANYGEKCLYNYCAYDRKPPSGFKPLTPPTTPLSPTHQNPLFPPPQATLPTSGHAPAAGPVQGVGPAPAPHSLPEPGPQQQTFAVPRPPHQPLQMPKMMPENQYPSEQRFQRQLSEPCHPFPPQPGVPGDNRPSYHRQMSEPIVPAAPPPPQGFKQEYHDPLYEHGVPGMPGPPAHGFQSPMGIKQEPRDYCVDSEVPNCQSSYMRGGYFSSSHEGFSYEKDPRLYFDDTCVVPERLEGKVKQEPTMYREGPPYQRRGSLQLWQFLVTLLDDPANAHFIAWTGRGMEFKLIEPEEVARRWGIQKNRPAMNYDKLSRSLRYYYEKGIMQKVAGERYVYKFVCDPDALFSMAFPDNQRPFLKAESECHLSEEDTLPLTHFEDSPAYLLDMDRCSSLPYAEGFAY
In short: as §1

[12] = molecular target: HSF1 (Homo sapiens, UniProt Q00613 1-529); details: protein: recombinant; tags: N-terminal GST; chain copies: 3; dsDNA, one strand shown
Sequence of HSF1 (Q00613 whole entry): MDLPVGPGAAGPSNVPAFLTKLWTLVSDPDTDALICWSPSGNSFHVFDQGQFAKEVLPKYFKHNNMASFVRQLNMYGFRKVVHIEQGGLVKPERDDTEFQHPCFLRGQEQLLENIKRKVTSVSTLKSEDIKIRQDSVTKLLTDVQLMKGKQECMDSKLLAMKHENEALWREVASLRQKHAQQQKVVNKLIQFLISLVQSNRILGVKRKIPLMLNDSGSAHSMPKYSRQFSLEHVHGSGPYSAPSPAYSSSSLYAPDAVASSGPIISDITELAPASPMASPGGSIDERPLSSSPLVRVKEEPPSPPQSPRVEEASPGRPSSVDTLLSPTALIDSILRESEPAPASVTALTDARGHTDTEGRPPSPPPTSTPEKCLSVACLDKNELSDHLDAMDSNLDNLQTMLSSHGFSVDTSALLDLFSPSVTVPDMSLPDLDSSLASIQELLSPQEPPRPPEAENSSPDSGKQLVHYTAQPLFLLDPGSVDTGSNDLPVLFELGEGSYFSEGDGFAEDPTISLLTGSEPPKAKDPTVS
In short: as §1

[13] = molecular target: T8, SPIC (Homo sapiens, UniProt Q8N5J4 1-248); details: protein: recombinant; tags: N-terminal GST; dsDNA, one strand shown
T8 sequence: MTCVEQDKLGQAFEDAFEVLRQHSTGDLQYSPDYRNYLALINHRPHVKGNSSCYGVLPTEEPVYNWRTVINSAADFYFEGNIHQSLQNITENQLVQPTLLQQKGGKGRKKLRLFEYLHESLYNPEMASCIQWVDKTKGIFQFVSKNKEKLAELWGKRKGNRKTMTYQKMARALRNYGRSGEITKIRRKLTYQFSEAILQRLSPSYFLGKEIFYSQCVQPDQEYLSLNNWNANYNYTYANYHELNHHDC
In short: as §1

[14] = molecular target: ELF4 (Homo sapiens, UniProt Q99607 1-663); details: protein: recombinant; tags: N-terminal GST; dsDNA, one strand shown
Sequence of ELF4 (Q99607 whole entry): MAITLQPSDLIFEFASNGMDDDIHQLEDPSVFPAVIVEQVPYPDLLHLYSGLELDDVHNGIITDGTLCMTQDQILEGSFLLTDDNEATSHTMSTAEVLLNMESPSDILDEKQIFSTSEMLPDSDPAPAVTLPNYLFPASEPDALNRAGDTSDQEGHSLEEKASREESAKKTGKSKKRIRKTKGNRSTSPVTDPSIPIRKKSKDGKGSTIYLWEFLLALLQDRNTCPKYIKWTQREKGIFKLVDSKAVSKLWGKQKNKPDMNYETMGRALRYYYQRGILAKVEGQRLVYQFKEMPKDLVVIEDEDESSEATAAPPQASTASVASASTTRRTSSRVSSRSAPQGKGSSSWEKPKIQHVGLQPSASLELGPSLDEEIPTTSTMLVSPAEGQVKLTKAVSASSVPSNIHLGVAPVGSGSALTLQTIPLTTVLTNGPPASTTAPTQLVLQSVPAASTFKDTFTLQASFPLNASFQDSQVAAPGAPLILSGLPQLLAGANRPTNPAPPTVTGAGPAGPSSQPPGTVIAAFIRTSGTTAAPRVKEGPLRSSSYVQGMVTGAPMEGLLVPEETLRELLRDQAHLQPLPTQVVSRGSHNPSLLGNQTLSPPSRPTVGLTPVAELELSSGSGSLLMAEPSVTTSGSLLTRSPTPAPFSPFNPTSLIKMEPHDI
In short: as §1

[15] = molecular target: T9, ELK4 (Homo sapiens, UniProt P28324-2 1-405); details: protein: recombinant; tags: N-terminal GST; dsDNA, one strand shown
T9 sequence: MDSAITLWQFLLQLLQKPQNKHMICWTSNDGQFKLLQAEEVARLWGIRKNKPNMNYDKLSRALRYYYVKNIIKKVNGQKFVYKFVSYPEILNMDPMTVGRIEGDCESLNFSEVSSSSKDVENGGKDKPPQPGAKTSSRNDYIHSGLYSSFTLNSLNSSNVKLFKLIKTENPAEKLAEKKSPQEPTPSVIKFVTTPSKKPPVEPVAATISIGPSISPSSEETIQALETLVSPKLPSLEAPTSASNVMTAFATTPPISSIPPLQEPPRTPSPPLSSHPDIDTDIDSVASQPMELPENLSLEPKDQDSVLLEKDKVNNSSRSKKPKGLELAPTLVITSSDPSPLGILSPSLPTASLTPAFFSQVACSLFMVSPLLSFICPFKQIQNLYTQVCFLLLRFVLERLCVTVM
In short: as §1

[16] = molecular target: T10, ETV2 (Homo sapiens, UniProt O00321 1-342); details: protein: recombinant; tags: N-terminal GST; dsDNA, one strand shown
T10 sequence: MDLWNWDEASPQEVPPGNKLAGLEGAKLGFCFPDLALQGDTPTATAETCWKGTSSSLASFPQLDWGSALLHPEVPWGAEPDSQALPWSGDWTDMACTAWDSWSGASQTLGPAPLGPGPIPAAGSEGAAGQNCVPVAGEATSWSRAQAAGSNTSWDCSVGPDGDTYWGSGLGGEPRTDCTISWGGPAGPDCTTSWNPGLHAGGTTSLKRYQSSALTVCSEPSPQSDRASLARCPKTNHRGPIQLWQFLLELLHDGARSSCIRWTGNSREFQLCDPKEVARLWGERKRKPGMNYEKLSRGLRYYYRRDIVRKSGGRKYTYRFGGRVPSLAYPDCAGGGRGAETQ
In short: as §1

[17] = molecular target: T11, ELF3 (Homo sapiens, UniProt P78545 1-371); details: protein: recombinant; tags: N-terminal GST; dsDNA, one strand shown
T11 sequence: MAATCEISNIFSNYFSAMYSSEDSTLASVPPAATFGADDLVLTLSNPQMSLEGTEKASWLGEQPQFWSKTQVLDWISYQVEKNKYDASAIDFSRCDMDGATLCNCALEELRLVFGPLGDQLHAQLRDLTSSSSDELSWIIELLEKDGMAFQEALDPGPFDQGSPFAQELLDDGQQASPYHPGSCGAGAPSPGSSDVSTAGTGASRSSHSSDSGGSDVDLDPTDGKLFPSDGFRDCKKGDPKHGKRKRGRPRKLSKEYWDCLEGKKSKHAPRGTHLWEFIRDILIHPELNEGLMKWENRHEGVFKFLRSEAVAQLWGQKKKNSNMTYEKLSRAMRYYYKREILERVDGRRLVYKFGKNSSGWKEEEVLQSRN
In short: as §1

[18] = molecular target: CRX (Homo sapiens, UniProt O43186 1-299); details: protein: recombinant; tags: N-terminal GST; dsDNA, one strand shown
Sequence of CRX (O43186 whole entry): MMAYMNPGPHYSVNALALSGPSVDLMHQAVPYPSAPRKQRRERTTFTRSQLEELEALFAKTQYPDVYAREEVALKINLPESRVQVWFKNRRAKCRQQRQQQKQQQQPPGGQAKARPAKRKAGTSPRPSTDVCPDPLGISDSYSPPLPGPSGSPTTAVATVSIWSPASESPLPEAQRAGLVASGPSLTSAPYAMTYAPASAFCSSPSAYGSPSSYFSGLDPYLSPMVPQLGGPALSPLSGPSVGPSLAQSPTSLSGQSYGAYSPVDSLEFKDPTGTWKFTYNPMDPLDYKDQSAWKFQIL
In short: as §1

[19] = molecular target: ETV1 (Homo sapiens, UniProt P50549 1-477); details: protein: recombinant; tags: N-terminal GST; dsDNA, one strand shown
Sequence of ETV1 (P50549 whole entry): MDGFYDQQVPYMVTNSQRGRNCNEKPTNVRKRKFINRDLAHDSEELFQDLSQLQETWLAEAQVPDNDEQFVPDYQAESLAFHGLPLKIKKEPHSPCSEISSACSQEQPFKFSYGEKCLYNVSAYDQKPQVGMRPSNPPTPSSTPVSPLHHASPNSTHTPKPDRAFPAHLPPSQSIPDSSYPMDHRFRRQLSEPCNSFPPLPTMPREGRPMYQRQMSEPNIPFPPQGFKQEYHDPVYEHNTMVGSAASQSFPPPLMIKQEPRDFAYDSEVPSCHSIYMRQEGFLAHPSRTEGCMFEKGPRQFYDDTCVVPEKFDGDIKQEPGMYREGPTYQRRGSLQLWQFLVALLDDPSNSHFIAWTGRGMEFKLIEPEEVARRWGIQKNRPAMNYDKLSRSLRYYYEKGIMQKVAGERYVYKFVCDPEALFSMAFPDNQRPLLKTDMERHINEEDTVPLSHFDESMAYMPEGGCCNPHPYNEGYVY
In short: as §1

## TTTTCG
[1]
  binding signal: 1.18 fold enrichment (6-mer frequency, TF over GST control)
[2]
  binding signal: 1.28 fold enrichment (6-mer frequency, TF over GST control)
[3]
  binding signal: 1.24 fold enrichment (6-mer frequency, TF over GST control)
[4]
  binding signal: 1.2 fold enrichment (6-mer frequency, TF over GST control)
[5]
  binding signal: 1.22 fold enrichment (6-mer frequency, TF over GST control)
[6]
  binding signal: 1.25 fold enrichment (6-mer frequency, TF over GST control)
[7]
  binding signal: 1.27 fold enrichment (6-mer frequency, TF over GST control)
[8]
  binding signal: 1.16 fold enrichment (6-mer frequency, TF over GST control)
[9]
  binding signal: 1.35 fold enrichment (6-mer frequency, TF over GST control)
[10]
  binding signal: 1.23 fold enrichment (6-mer frequency, TF over GST control)
[11]
  binding signal: 1.27 fold enrichment (6-mer frequency, TF over GST control)
[12]
  binding signal: 1.53 fold enrichment (6-mer frequency, TF over GST control)
[13]
  binding signal: 1.11 fold enrichment (6-mer frequency, TF over GST control)
[14]
  binding signal: 1.29 fold enrichment (6-mer frequency, TF over GST control)
[15]
  binding signal: 1.08 fold enrichment (6-mer frequency, TF over GST control)
[16]
  binding signal: 1.33 fold enrichment (6-mer frequency, TF over GST control)
[17]
  binding signal: 1.11 fold enrichment (6-mer frequency, TF over GST control)
[18]
  binding signal: 1.28 fold enrichment (6-mer frequency, TF over GST control)
[19]
  binding signal: 1.2 fold enrichment (6-mer frequency, TF over GST control)
